Cav32 inh: human Cav3.2 channel inhibition, primary screen. B-score at 10 µM. Cav3.2-expressing cells, Fluo-4 calcium fluorescence FDSS; hits give low values. 100,000 compounds, 4% hits. AID 449739. O95180;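 active = single-dose well whose peak fluorescence ratio is a statistical outlier from its plate by either plate-standardised score or position-corrected B-score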
PostGolgi ctrl: growth of the yeast control strain, post-Golgi counter-screen; inhibition, % at 10 µM; efflux-deficient yeast background strain, growth absorbance A615, 16 h; AID 738; 98,000 compounds, 5% hits
hDAT+cocaine: modulates human dopamine transporter uptake under cocaine. AID 449768. B-score at 10 µM. Q01959. 110,000 compounds, 1.3% hits. LLC-PK1 hDAT cells, [14C]-dopamine uptake with cocaine IC80; actives deviate in either direction;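 active = Z score or B-score, a plate-position-corrected score, falls beyond the plate's 99.7% confidence bounds, in either direction; inactive = both scores lie inside the 99.7% bounds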;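 note: scored against the spread of the other compound wells on the same plate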
PostGolgi yeast: growth inhibition of a yeast mutant, post-Golgi transport screen; AID 739; post-Golgi transport phenotypic cell assay; inhibition, % at 10 µM; 98,000 compounds, 0.9% hits;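 note: yeast cells grown in 1536-well plates; yeast grown about 18 h at 30C before absorbance read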
D1 mod: D1 dopamine receptor (human) allosteric modulation. P21728. HEK293 D1, CRE-luciferase, dopamine EC30 potentiation; actives deviate in either direction. B-score at 10 µM. 58,000 compounds, 5.9% hits. AID 641;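 active = luminescence count or its row- and column-corrected plate score outside the 99.7% band of the plate's sample wells, on either side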
Target sequence (P21728 whole entry, looked up): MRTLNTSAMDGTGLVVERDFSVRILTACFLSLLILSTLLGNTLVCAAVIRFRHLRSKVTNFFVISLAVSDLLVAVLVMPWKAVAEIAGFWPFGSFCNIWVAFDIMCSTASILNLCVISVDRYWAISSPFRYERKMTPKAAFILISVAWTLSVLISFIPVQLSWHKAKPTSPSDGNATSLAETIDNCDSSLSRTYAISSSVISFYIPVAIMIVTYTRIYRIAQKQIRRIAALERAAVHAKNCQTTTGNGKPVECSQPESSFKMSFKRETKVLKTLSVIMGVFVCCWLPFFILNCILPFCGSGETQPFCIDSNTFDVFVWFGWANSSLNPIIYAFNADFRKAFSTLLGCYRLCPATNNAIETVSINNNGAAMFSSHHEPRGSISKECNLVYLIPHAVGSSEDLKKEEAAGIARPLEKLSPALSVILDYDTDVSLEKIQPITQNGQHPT
PLAP activator: activates human placental alkaline phosphatase. P05187. purified PLAP enzyme, luminescent substrate read-out; hits give high values. activation fold at 20 µM. 96,000 compounds, 1.2% hits. AID 696; in the data active = activation fold above about 2
* = called active by the depositor; / = no result given. Rows were chosen to be rich in hits. Some 12% of all compounds tested hit in one or more screens of this group. Cut-off read from the data, not from the text of the source, unless noted: active = inhibition above about 30%; inactive = the rest.

SMILES | Cav32 inh | PostGolgi ctrl | hDAT+cocaine | PostGolgi yeast | D1 mod | PLAP activator
CCn1c(C(C)NC(C)=O)nc2ccccc21 (stereo not drawn) | 0.898 | 3.6 | 0.793 | 2.0 | -0.638 | 1
CC1(c2ccccc2)NC(=O)N(CC(=O)Nc2cccc(C#N)c2)C1=O (stereo not drawn) | -0.409 | 4.4 | 0.791 | 12.8 | -0.225 | 1
Cc1cccc(C(=O)N/N=C/c2ccc(OCC(=O)N3CCCCC3)cc2)c1 | -0.317 | 10.1 | 2.19* | 7.3 | / | 1
O=C1CCN(S(=O)(=O)c2ccccc2)CCN1CCOCc1ccc(Cl)cc1 | -0.442 | / | 0.464 | / | / | /
CCCCCNc1c(C(=O)OCC)c(=O)[nH]c2ccccc12 | -0.34 | 14.8 | -0.0418 | 3.2 | 0.569 | 0.8
CCCN1c2cccc3cccc(c23)S1(=O)=O | -2.06 | 9.2 | -0.0159 | -2.2 | 0.00937 | 0.9
O=C(COC(=O)c1ccc(Br)o1)Nc1ccc(S(=O)(=O)N2CCCC2)cc1 | -1.88 | 4.2 | 0.729 | -0.5 | -0.702 | 1.1
CC(C)(C)n1nnnc1C(c1cccc(C#N)c1)N1CCC(Cc2ccccc2)CC1 (stereo not drawn) | -4.76* | 43.2* | -0.83 | -4.3 | -0.609 | 1.4
CCOC(=O)Cn1nnnc1CN(Cc1ccc(OC)cc1)Cc1cc2cc(CC)ccc2[nH]c1=O | -5.38* | 8.4 | 1.92 | -6.4 | 0.257 | 1.5
CCOc1ccc(-c2nc(N)ncc2-c2ccccc2)c(O)c1 | -0.236 | 49.8* | -0.0411 | -2.8 | -0.801 | 1
CCOC(=O)N1CCN(S(=O)(=O)c2cccc3ccc(C)nc23)CC1 | 0.315 | 3.8 | 0.00677 | -0.9 | -0.0407 | 1
Cc1nn(C(C)C(=O)N2CCc3ccccc32)c(C)c1[N+](=O)[O-] (stereo not drawn) | -2.54 | -3.7 | 0.0617 | -3.7 | / | 0.9
Cc1ccc(-n2nnnc2SCC(=O)Nc2ccccc2N2CCCCC2)cc1C | -4.09* | 19.9 | 0.699 | -7.3 | / | 0.9
COc1ccc(Nc2ncnc3c2cnn3Cc2ccccc2)cc1 | -0.295 | / | 3.2* | / | / | 0.8
Cc1cc(Cl)ccc1OCC(=O)N1CCCCC1 | -0.0939 | 4.3 | -0.0114 | -3.2 | 1.4 | 0.9
COC(=O)CSc1ncnc2c1sc1nc(-c3ccco3)c3c(c12)CC(C)(C)OC3 | / | 25.4 | / | -3.6 | / | 1.5
N#Cc1c(NC(=O)CCN2C(=O)c3ccccc3C2=O)oc(-c2ccccc2)c1-c1ccccc1 | -7.16* | 14.1 | -0.572 | -4.3 | -0.538 | 1.1
COC(=O)c1c(-c2ccc3ccccc3c2)csc1NC(=O)Cc1ccc(OC)c(OC)c1 | / | 15.4 | / | -1.4 | / | 1.3
Cc1ccc(O)c(C(CC(=O)N2CCCC2)c2ccccc2)c1 (stereo not drawn) | / | / | / | / | 0.0889 | /
Nc1ccc(-c2nc3ccccc3[nH]2)cc1 | 1.39 | 18.6 | 0.565 | -3.3 | -3.52* | 1
COC(=O)C1=C(C)N=C2SC(C)C(=O)N2C1/C=C/c1ccccc1OC (stereo not drawn) | -7.38* | 9.3 | -0.0518 | 5.4 | / | 1.3
N/C(CCN1CCCCC1)=N/O | -0.143 | 0.9 | 0.214 | 9.8 | -0.00536 | 1.2
COc1cc([C@@H]2[C@H]3CNCC=C3C(C#N)=C(N)C2(C#N)C#N)ccc1OC(C)C | 0.0954 | 0.3 | 0.146 | 15.3 | / | 1.6
CCOc1cc(C(c2c(C)[nH][nH]c2=O)c2c(C)[nH][nH]c2=O)ccc1OS(=O)(=O)c1ccccc1 | -1.8 | 6.0 | -0.595 | 3.5 | / | 2.6*
COc1ccc(C(=O)Nc2ccc(S(=O)(=O)N3CCCCC3)cc2)cc1 | -1.31 | 10.6 | -0.495 | 3.9 | / | 0.9
SMILES | Cav32 inh | PostGolgi ctrl | hDAT+cocaine | PostGolgi yeast | D1 mod | PLAP activator
C=CCOc1c2ccc(C(=O)NCCc3ccc(C)cc3)cc2nn1C | 1 | -3.4 | -0.132 | -2.8 | / | 1.1
O=C(NC1CC1)c1cc(-c2ccccn2)nc2ccccc12 | / | 34.1* | 0.00512 | 0.9 | / | 0.9
CC(=NC1CCCCC1)C1=C(O)c2ccccc2C1=O | -2.36 | / | 2.01* | / | -0.474 | 1.4
Cc1cc(N2CCCCC2)nc2ccc(NC(=O)CCC(=O)NCCC(C)C)cc12 | 1.28 | 8.8 | 1.72 | -0.5 | / | 2.2*
Cc1cc(NC(=O)c2c(F)cccc2Cl)n(-c2nc3ccccc3[nH]2)n1 | -1.4 | 17.0 | 1.38 | -2.1 | / | 2.6*
Cc1ccc(Cc2cnc(NC(=O)c3cccs3)s2)cc1 | -3.25 | 41.0* | -0.136 | 10.5 | / | 1.1
CCOC(=O)CSc1nc2cc(C(=O)NCc3ccco3)ccc2c(=O)n1-c1ccc(F)cc1 | -0.188 | 5.2 | -0.385 | 9.7 | -0.898 | 1
CCOC(=O)C1CCCn2c1nc1sc3c(c1c2=O)CCCC3 (stereo not drawn) | 0.34 | 38.2* | -0.892 | -6.6 | 0.446 | 1.4
Cc1cc2ncn(CC(O)COC3CCCCC3)c2cc1C (stereo not drawn) | -0.494 | 31.0* | 1.13 | 13.5 | 0.62 | 1.5
COc1ccc(/C=C/C(=O)CC(O)(c2ccccc2)C(F)(F)F)cc1 (stereo not drawn) | -2.64 | / | -0.386 | / | / | /
CCOc1ccc(N2C(=O)c3cccnc3C2Nc2ccc(C)cc2)cc1 (stereo not drawn) | -0.503 | 8.9 | -0.499 | -5.8 | 1.3 | 0.9
CC1(C)CC(=O)C2=C(C1)OC(N)=C(C#N)C2Cc1ccccc1 (stereo not drawn) | 0.214 | 15.4 | 0.114 | -1.1 | 0.0073 | 1.1
COc1ccc(C(=O)COC(=O)[C@H](C)Nc2ccc(C(F)(F)F)cc2[N+](=O)[O-])cc1 | -1.05 | 1.2 | -0.667 | 2.7 | / | 0.8
O=C1c2ccccc2CC1(Cc1ccccc1)Cc1ccccc1 | -2.16 | / | 0.351 | / | / | /
O=C(CCS(=O)(=O)c1cccc2nsnc12)NCc1ccccc1Cl | 1.63 | 10.1 | -0.293 | 2.1 | / | 0.8
CCN(CC)S(=O)(=O)c1cccc(-c2nnc(SCCOc3ccc(Cl)cc3)o2)c1 | -7.92* | 1.4 | -0.765 | -5.0 | -1.75 | 1.1
Cc1cc(C(C)(C)C)oc1C(=O)N(CC(=O)NC1CCCC1)c1ccc(F)cc1 | -3.86 | 12.6 | 0.667 | -10.0 | / | 1.8
O=C(NCCc1ccccc1)c1ccc2nc(-c3ccco3)c(-c3ccco3)nc2c1 | -10.8* | -12.5 | -1.24 | 15.7 | / | 1.7
CCN(CC)c1ccc(NC(=O)COC(=O)c2ccc3ccccc3n2)cc1 | -0.301 | 9.2 | -0.726 | -1.8 | / | 1.4
c1cncc(-c2nnc3sc(C4CCCCC4)nn23)c1 | 3.23* | -0.3 | 1.5 | 11.5 | / | 1.1
O=C(O)C1C2C=CC3(CN(Cc4ccncc4)C(=O)C13)O2 (stereo not drawn) | -0.237 | 0.4 | -8.7* | -2.4 | / | /
CC(C)NC(=O)CSc1nnc(-c2ccc(S(=O)(=O)N3CCCC3)cc2)n1CC1CCCO1 (stereo not drawn) | 1.14 | 9.5 | -0.528 | 2.3 | / | 1.1
COc1ccc(C/C(O)=C(\C#N)c2nc3ccccc3[nH]2)cc1OC | 1.83 | -4.6 | 0.282 | 14.3 | 0.114 | 2.7*
O=C(N/N=C/c1ccc(OC2CSC2)cc1)c1ccccc1 | 0.926 | -0.5 | -1.08 | -3.8 | / | 1.1
CCCCOC(=O)Nc1cccc(C(C)=O)c1 | 1 | -7.0 | -0.224 | 0.6 | 0.343 | 0.9
Clc1ccc(C(c2nnnn2C2CCCC2)N2CCN(c3nc4ccccc4s3)CC2)cc1 (stereo not drawn) | -8.13* | / | -0.00361 | / | / | /

Screening data (PubChem BioAssay)
